Test results from paper PMC5540273 (PLoS ONE, 2017).

What follows are compounds tested on ANKK1. Conditions: concentration: 1 μM, replicates: in singlicate; n = 1.
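Note: KINOMEscan kinase panel screen.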

Compound	%Inh [%]
O=C(Nc1ccc2c(c1)OCO2)NC1CCN(c2ccnc(NCc3ccc(F)cc3)n2)CC1 [GSK1379859]	0
O=C(Nc1n[nH]c2cc(-c3ccccc3F)ccc12)C1CC1 [SB-733371]	10
Cc1ccccc1COc1cc(-n2cnc3cc(Cl)ccc32)sc1C(N)=O [GW813349]	26
Cc1nnc(-c2ccc(C)c(-c3ccc(C(=O)O)cc3)c2)o1 [GW608005]	0
COc1ccc(-c2cc3c(C)nc(N)nc3n([C@H]3CC[C@H](O)CC3)c2=O)cn1	0
CCC(=O)c1c(-c2ccccc2)c2cc(Cl)ccc2c(=O)n1Cc1cc(S(C)(=O)=O)n(CC(F)F)n1	0
CC(C)(C)c1ccc(C(=O)Nc2cn3cc(-c4ccccc4)ccc3n2)cc1	0
Cc1c(Cn2c(C)nn3c(=O)cc(N4CCO[C@H](C)C4)nc23)cccc1C(F)(F)F [GSK2373690]	0
COc1cccc(C2=C(Nc3cccc(C(=O)O)c3)C(=O)NC2=O)c1 [SB-390770]	70
COc1cc2ncn(-c3cc(OCc4ccncc4)c(C(N)=O)s3)c2cc1OC [GSK336313]	0
COc1ccc(-c2coc3ccc(-c4nnc(SCc5cccc(C#N)c5)o4)cc23)cc1	19
Nc1nc(-c2ccccc2F)c(-c2ccnc3ccccc23)s1 [GW560459]	16
COC(=O)c1c(-c2ccccc2)c2cc(Br)ccc2c(=O)n1Cc1ccc(NC(=O)CCC(=O)O)cc1	0
COC(=O)c1c(-c2ccccc2)c2cc(Br)ccc2c(=O)n1Cc1ccc(S(C)(=O)=O)cc1	0
CCc1nc(-c2cccc(C)c2)c(-c2ccncc2)s1	0
COc1cc(Nc2ccnc3ccc(C(F)(F)F)cc23)cc(OC)c1OC [GW577382]	12
COC(=O)c1c(-c2ccccc2)c2cc(C)ccc2c(=O)n1Cc1ccccc1	0
CN1C(=O)C(Nc2ccccc2)=C(c2ccccc2)C1=O [SB-300079]	15

Compound	%Inh [%]
CCC(=O)c1c(-c2ccccc2)c2cc(Cl)ccc2c(=O)n1Cc1cc(C(=O)NC2CC2)n(C)n1	0
Nc1ncnc2c1ncn2-c1ccc(Cl)cc1 [AH2635]	0
Cc1cccc(-c2cc(-c3c[nH]nc3-c3ccccn3)ccn2)c1 [GW679395]	0
CN1C(=O)C(Nc2cc(Cl)c(O)c(Cl)c2)=C(c2ccc(Cl)cc2)C1=O [SB-404321]	0
COc1cc2nccc(Nc3cccc(Oc4ccccc4)c3)c2cc1OC.Cl [GW284543]	0
CCCC(=O)Nc1n[nH]c2ncc(-c3cccc4ccccc34)cc12 [SB-642057]	7
COc1cccc(C2=C(N(C)c3ccccc3)C(=O)NC2=O)c1 [SB-334865]	0
COc1ccc(-c2cc3c(C)nc(N)nc3n([C@H]3CC[C@H](OCCO)CC3)c2=O)cn1	0
Nc1ncnc2c1ncn2-c1cccc(F)c1 [SKF-97560]	17
CN(C)c1cc(-c2ccc3c(N)n[nH]c3c2)nc(N)n1 [GSK2219329]	10
COc1ccc(-n2cnc3c(N)ncnc32)cc1 [SKF-97236]	17
Cn1c(=O)c(F)c(Nc2ccc(I)cc2F)c2c(=O)n(OC[C@H](O)CO)cnc21	0
COc1cc(Nc2nccc(N3CCC(NC(=O)C(C)c4ccc(Cl)cc4)C3)n2)cc(OC)c1OC (stereo not drawn) [GSK1379757]	17
COc1cc2ncn(-c3cc(OCCCc4ccccc4)c(C(N)=O)s3)c2cc1OC [GSK205189]	0
Cc1cccc(-c2nc(Nc3ccc4c(cnn4C)c3)c3ccccc3n2)n1 [GW876731]	16
Nc1nc(N)c2nc(-c3ccccc3)[nH]c2n1 [SKF-12778]	63
Cl.c1ccc(Cn2cnc3cc(Nc4ncnc5ccccc45)ccc32)cc1 [GW272142]	0
Nc1nccc2scc(-c3ccc4c(c3)CCN4C(=O)Cc3ccccc3)c12 [GSK2576924]	21
